# Screening results from PubChem.
# In the library only some 6.7% were active in any assay of this set; here they are far more common.
# GDH-TPI counter = GDH-TPI coupled enzyme inhibition counter-screen. GDH-TPI coupled enzyme counterscreen, NADH absorbance. inhibition, % at 4.8 µM. 1.2% of 360,000 active. AID 588335; in the data active = inhibition above about 30%
# BoNT F protease = BoNT F light chain protease inhibition. AID 588497. Multiplex microsphere protease cleavage assay, flow cytometry. inhibition, % at 10 µM. 0.22% of 360,000 active; in the data active = inhibition above about 35%, passing the limit was not always enough; inconclusive = no clear call, values can overlap the other calls
# Mtb FBA inh = inhibits M. tuberculosis FBA enzyme | P9WQA3 | 2.3% of 360,000 active | AID 588726 | inhibition, % at 1 µM | purified M. tuberculosis FBA, fluorescence read-out; in the data active = inhibition above about 27%
# Anthrax LF inh2 = anthrax lethal factor protease inhibition. multiplex microsphere protease cleavage assay, LF. inhibition, % at 10 µM. 0.12% of 360,000 active. P15917. AID 588501
# Target sequence (P15917 whole entry, looked up): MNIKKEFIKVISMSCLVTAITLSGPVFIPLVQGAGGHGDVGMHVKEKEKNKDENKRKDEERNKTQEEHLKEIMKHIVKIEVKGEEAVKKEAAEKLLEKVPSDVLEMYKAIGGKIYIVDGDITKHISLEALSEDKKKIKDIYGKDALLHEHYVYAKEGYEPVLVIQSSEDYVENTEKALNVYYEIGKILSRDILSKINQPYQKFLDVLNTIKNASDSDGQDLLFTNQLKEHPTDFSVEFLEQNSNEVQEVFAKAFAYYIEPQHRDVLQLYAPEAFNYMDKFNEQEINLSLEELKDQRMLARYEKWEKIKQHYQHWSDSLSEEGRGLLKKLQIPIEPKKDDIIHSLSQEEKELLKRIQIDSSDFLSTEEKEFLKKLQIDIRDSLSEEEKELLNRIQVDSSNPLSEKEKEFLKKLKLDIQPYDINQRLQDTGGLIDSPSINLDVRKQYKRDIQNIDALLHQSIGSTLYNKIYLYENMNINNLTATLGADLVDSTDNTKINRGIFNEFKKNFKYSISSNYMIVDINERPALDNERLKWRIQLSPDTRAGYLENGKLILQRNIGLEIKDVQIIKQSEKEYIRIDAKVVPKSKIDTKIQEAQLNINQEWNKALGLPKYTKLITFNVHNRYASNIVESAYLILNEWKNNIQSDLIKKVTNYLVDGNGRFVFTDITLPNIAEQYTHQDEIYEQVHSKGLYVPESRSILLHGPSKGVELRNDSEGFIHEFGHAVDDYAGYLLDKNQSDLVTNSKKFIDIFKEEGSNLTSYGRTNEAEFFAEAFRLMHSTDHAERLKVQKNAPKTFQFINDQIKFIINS
# BoNT-A LC inh2 = inhibitors of Botulinum neurotoxin A light chain protease; multiplex microsphere protease substrate cleavage, flow cytometry; inhibition, % at 10 µM; 0.17% of 360,000 active
# Autofluor counter = counter-screen for toxin protease inhibitors: compound fluorescence. compound autofluorescence counterscreen, microsphere flow cytometry; active compounds read high. 3.1% of 360,000 active. fluorescence intensity (test concentration not listed); in the data active = fluorescence intensity above about 16000; inconclusive = no clear call, values can overlap the other calls
# Hits are given with their value; . = inactive; ? = inconclusive. Cut-off read from the data, not from the text of the source, unless noted: active = inhibition above about 30%; inconclusive = no clear call, values can overlap the other calls; inactive = below that.
SMILES,GDH-TPI counter,BoNT F protease,Mtb FBA inh,Anthrax LF inh2,BoNT-A LC inh2,Autofluor counter
Cc1cccc(Nc2nc(N)nc(CN3CCN(C)CC3)n2)c1,.,.,.,.,.,23797
Cn1cccc1/C=N/NC(=O)c1ccccn1,30.9,.,.,.,.,.
O=C(CSc1ncnc2ccccc12)c1cccs1,.,.,.,.,.,.
Cc1ccc(S(=O)(=O)N2CCCN(S(=O)(=O)c3ccc(C)c(C)c3)CC2)cc1C,.,.,.,.,.,16751
COc1ccc(CCNC(=O)c2cc(=O)n(C)c(=O)n2C)cc1OC,.,.,.,.,.,.
Cc1ccc(S(=O)(=O)N(C)c2ccc(C(=O)N3CCN(Cc4ccc5c(c4)OCO5)CC3)cc2)cc1,.,.,.,.,.,.
CS(=O)(=O)N(Cc1ccco1)Cc1ccccc1Cl,.,.,.,.,?,20334
CCc1ccc(OCC(=O)N(C)CCC#N)c(Br)c1,.,.,.,.,.,.
O=C1c2cc(O)c(O)cc2OC(c2ccc(O)c(O)c2)C1O (stereo not drawn),31.7,.,.,.,.,.
COC(=O)Cc1[nH]n(-c2ccccc2)c(=O)c1C=Nc1ccc(C)cc1,40.0,.,.,.,.,.
CN(Cc1ccccc1)C1=CC(=[N+]2CCCC2)CC(C)(C)C1,52,.,.,.,.,.
COc1cc(/C=N/N=C2/NC(=O)C(Cc3ccc(F)cc3)S2)ccc1O (stereo not drawn),42,.,.,.,.,.
O=S(=O)(c1ccccc1)N1CCN(c2ncccn2)CC1,.,.,.,.,.,22296
CCCCNC(=O)[C@]1(C)CCC[C@@]2(C)C3CC[C@@]4(C)C[C@]3(CCC21)CC4=O (stereo partly drawn),.,.,.,.,.,.
CCCc1cc(=O)oc2cc(C)cc(OCC(=O)NC(Cc3c[nH]c4ccc(O)cc34)C(=O)O)c12 (stereo not drawn),.,.,.,.,.,.
Cc1ccccc1C1=N/C(=C/c2cccs2)C(=O)O1,.,.,.,.,.,.
CCCCCCC(=O)Nc1c(O)c2ccccc2[nH]c1=O,.,.,.,.,.,?
CCN(CC)c1ccc(/C=N/NC(=O)c2ccco2)cc1,43,.,.,.,.,.
CCN1CCN(c2ccc(S(=O)(=O)N3CCOCC3)cc2NC(=O)/C=C/c2ccc(OC)c(OC)c2)CC1,34,.,.,.,.,?
O=C(CN1C(=O)C(c2ccccc2)Oc2cccnc21)NCc1ccccc1F (stereo not drawn),.,.,.,.,.,.
Cc1ccc(-c2cc(C(=O)N3CCN(C(=O)c4ccco4)CC3)no2)cc1,.,.,.,.,.,20055
N#Cc1c(-c2cccs2)cc(-c2ccccn2)nc1N,.,.,78,.,.,.
CC(C)OC(=O)c1nnc(Cc2ccc(Cl)cc2)o1,.,.,.,.,.,.
COc1ccc(S(=O)(=O)Nc2cccc(Cl)c2)cc1OC,.,.,.,.,.,20245
Cc1cc(-c2ccccc2)nc(N(C)C)c1S(C)(=O)=O,.,.,.,.,.,.
SMILES,GDH-TPI counter,BoNT F protease,Mtb FBA inh,Anthrax LF inh2,BoNT-A LC inh2,Autofluor counter
O=C(c1ccc(Cl)cc1)c1oc2ccccc2c1CS(=O)c1ccccc1 (stereo not drawn),.,.,.,.,.,20280
Cc1cc(C(=O)Nc2nnc(C3CCCCC3)s2)no1,.,.,.,.,.,.
CC(=O)N(Cc1cc(=O)[nH]c2ccccc12)c1ccc(C)cc1,.,.,.,.,.,.
CC(=O)O/N=C/c1c(N2CCOCC2)n(C)c2ccccc12,.,.,.,.,.,23889
CCOc1ccc(OCC)c(NC(=O)CSc2nc3ccccc3c(=O)n2C)c1,.,.,.,.,.,22042
O=C(COC(=O)Cc1ccc(Cl)cc1Cl)NC1CC1,.,.,.,.,.,.
O=C1Nc2ccccc2/C1=N\N=C\c1ccc(O)c(O)c1,35.8,.,.,.,.,.
FC(F)(F)c1cccc(N2CCN(Cc3ccoc3)CC2)c1,.,.,.,.,.,.
CCCC(=O)Nc1ccc(C(=O)N/N=C/c2cccnc2)cc1,.,.,.,.,?,23205
O=C(c1ccccn1)N(Cc1ccco1)C1(C(=O)NC2CCCCC2)CCCCC1,.,.,.,.,.,.
Cc1cccc(CN2C(=O)c3ccccc3Sc3ccc(C(=O)O)cc32)c1,.,.,.,.,.,.
O=C(NC1CCCC1)C(c1ccccn1)N(C(=O)c1csnn1)C1CCCCC1 (stereo not drawn),.,.,.,.,.,.
CCCc1nc2n[nH]c(N)c2c2c1COC(C)(C)C2,.,.,.,.,.,21384
CCOc1cc(/C=C/C(=O)c2ccc(O)cc2)ccc1OCC(=O)N(C)C,46.9,.,.,.,.,.
CC(=O)Nc1ccc(NC(=O)CSc2nc(=O)n3cccc(C)c3n2)cc1,.,.,.,?,.,?
CCOc1ccc(C(=O)N/N=C/c2ccc(-c3ccc(S(=O)(=O)Nc4ncccn4)cc3)o2)cc1,35.3,.,.,.,.,22776
COc1ccc(-c2cc(-c3ccccc3)nc(N3CCCC3)n2)cc1OC,.,.,.,.,.,.
Cc1cccc(C(=O)Nc2cccnc2Cl)c1,.,.,.,.,66,.
COc1ccccc1/C=C/C=N/NC(=O)c1ccncc1,44,.,.,.,.,.
Cc1ccc(NC(=O)CSc2nc(=O)n(CCN3CCOCC3)c3c2CCCC3)cc1,.,?,.,.,.,.
CCn1ncc(Cl)c1C(=O)Nc1cc(Cl)ccc1Cl,.,.,.,.,.,22800
Cc1ccc(-c2nc3n(n2)Cc2ccccc2-3)cc1,.,.,.,.,.,.
O=C(COC(=O)C1COc2ccccc2O1)c1ccc(F)cc1 (stereo not drawn),.,.,.,.,.,.
C/C(=N\NC(=O)c1c[nH]c2ccccc12)c1ccc(C)o1,33,.,.,.,.,23011
COc1cccc(N/C(SC)=C(/C#N)C(N)=O)c1,.,.,.,.,.,23601
SMILES,GDH-TPI counter,BoNT F protease,Mtb FBA inh,Anthrax LF inh2,BoNT-A LC inh2,Autofluor counter
O=C1N=C(N2CCOCC2)S/C1=C\c1cccs1,.,.,.,.,.,.
O=C(C[n+]1ccsc1)c1ccccc1,.,.,.,.,.,.
O=[N+]([O-])c1ccc(Sc2cccc3cccnc23)c([N+](=O)[O-])c1,.,.,.,.,?,20643
CCc1ccc(N2C(=O)CN(Cc3sccc3C)C2=S)cc1,.,.,.,.,.,.
CCc1c(C)sc(NC(=O)c2cc(-c3ccco3)on2)c1C#N,.,.,.,.,.,23332
O=C(NCCCn1ccnc1)c1ccc(S(=O)(=O)Nc2ccccc2)cc1,.,.,.,.,.,.
C(=NN=C(NN=Cc1cccs1)NN=Cc1cccs1)c1cccs1,44,.,.,.,.,.
